SMILES strings stand for the structures. Hit rate of the full screen: of about 2,200 compounds, about 45 (2%) were called active. No rule for the calls is given here. Only a sample is shown. Potency and affinity values are given separately.

This assay deals with Runt-related transcription factor 1 (Homo sapiens) + Core-binding factor subunit beta (Homo sapiens) (UniProt Q01196+Q13951). In words: inhibitors of RUNX1 Runt–CBFb-SMMHC binding, biochemical, TR-FRET (AID 1438). The following applies: TR-FRET Runt domain–CBFb-SMMHC binding, at 20 µM, hits give high values.
Sequence of Runt-related transcription factor 1 (Homo sapiens) + Core-binding factor subunit beta (Homo sapiens) (Q01196 whole entry, looked up, the tested form may be a part): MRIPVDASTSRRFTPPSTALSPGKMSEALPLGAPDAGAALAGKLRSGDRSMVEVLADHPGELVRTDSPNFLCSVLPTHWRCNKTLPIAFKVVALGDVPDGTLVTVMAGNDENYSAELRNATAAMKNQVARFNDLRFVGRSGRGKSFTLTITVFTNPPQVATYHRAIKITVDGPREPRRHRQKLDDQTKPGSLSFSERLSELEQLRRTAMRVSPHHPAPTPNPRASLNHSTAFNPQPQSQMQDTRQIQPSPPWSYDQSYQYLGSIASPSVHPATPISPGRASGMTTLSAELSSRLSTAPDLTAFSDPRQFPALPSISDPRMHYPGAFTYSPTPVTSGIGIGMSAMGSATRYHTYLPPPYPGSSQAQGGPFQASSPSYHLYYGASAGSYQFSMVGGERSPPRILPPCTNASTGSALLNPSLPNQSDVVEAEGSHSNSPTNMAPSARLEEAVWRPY
Sequence of Runt-related transcription factor 1 (Homo sapiens) + Core-binding factor subunit beta (Homo sapiens) (Q13951 whole entry, looked up, the tested form may be a part): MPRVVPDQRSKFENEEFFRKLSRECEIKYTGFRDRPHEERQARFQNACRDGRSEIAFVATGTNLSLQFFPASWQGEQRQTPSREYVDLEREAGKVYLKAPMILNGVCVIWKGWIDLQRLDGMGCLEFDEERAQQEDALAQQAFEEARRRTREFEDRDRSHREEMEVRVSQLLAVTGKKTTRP
In the case of `Cc1nc2[nH]c(=O)c3c(n2n1)NC1=C(C(=O)CC(C)(C)C1)C3c1ccc(F)cc1` (centres undefined), the inhibition was 46.7% (inactive).

Take `Cc1ccc(-n2c(=O)c(C#N)cc3c(=O)n4cccc(C)c4nc32)cc1`: the inhibition is 48.6% (inactive). In the case of `Cn1c(C(=O)NCCC2=CCCCC2)cc2c(=O)n3ccccc3nc21` it was 34.3% (inactive). Regarding `CCOC(=O)C1=C(CSc2nc3c(cc2C#N)CN(C)CC3)OC(N)=C(C#N)C1c1ccncc1` (centres undefined), the inhibition is 35.4% (inactive). Regarding `CC(=O)N=c1c(C#N)cc2c(=O)n3ccccc3nc2n1CCCOC(C)C`, the inhibition was 7.1% (inactive).

Consider `CCOC(=O)c1c(NC(=O)C(F)(OC)C(F)(F)F)sc2c1CCN(C)C2` (centres undefined), for which the inhibition is -4.1% (inactive). Take `O=C(Cn1c2ccccc2c(=O)c2ccccc21)N/N=C/c1ccc(N2CCCC2)c([N+](=O)[O-])c1`: the inhibition was 10.6% (inactive).

Turning to `C=C(C)CNC(=S)Nc1sc2c(c1C(=O)OCC)CC(C)(C)OC2`, the inhibition was -9.8% (inactive). As for `O=C(c1ccccc1)c1ccccc1N1C(=O)C=CC1=O`, the inhibition was 28.3% (inactive). In the case of `CCOC(=O)c1cc2c(=O)n3ccccc3nc2n(CCCOC)c1=NC(=O)c1cccnc1` it was 47.6% (inactive); in that of `NNc1nc2sc3c(c2c(=O)n1C1CCCCC1)CCN(Cc1ccccc1)C3`, -9.4% (inactive); in that of `CC(C)Cn1c(N)c(C(=O)NCCN2CCOCC2)c2nc3ccccc3nc21`, 46.7% (inactive). Turning to `CN(C)CCNc1c2c(c(C#N)c3nc4ccccc4n13)CCCC2`, the inhibition is 21.3% (inactive). For the compound `Cc1cc(O)ccc1N/C=C(\C#N)c1nc2ccccc2o1`, the inhibition is 8% (inactive).

Take `COc1ccc(-n2c(N)c(C(=O)NCc3ccco3)c3nc4ccccc4nc32)cc1`: the inhibition was 42.9% (inactive). In the case of `N=c1c(C(=O)NCc2ccc(F)cc2)cc2c(=O)n3ccccc3nc2n1Cc1cccnc1` it was 48.7% (inactive); in that of `CCOc1ccc2nc(NCCNC(=S)NCCCN(C)C)c(C#N)cc2c1`, -5.8% (inactive); in that of `O=C(c1cc2ccccc2oc1=O)N1CCN(CCc2ccccc2)CC1`, 55.2% (active). On to `Cc1cccn2c(=O)c3cc(C#N)c(=NC(=O)c4ccco4)n(Cc4ccco4)c3nc12`, for which the inhibition was -9.7% (inactive). In the case of `COc1cc(-c2nnc(SCc3cc(=O)oc4cc(O)c(O)cc34)o2)cc(OC)c1OC` it was 49.9% (inactive); in that of `COCCN1C=C(C(=O)OC)C(c2cc(Br)c(OC)c(OC)c2)C(C(=O)OC)=C1`, 47.6% (inactive). Take `COCCN(C(=O)CN1CCc2ccccc2C1)c1c(N)n(Cc2ccccc2)c(=O)[nH]c1=O`: the inhibition was 23.7% (inactive).

As to `CC1CCc2c(sc(Nc3nc4c(F)cccc4s3)c2C(N)=O)C1` (centres undefined), the inhibition was 48.6% (inactive).

Take `CCCNC(=O)Cn1sc2nc(C)cc(C)c2c1=O`: the inhibition was -3.9% (inactive).

Values taken from PubChem BioAssay AID1438 (Sanford-Burnham Center for Chemical Genomics, 2008).
